A selection: hits, their analogues and other compounds. The true share with any hit is near 6.9%.
JMJD2A Tudor = inhibitors of human JMJD2A Tudor domain; AlphaScreen JMJD2A-Tudor / H3K4me3 peptide binding; hit rate 4.4% among 390,000; AID 504339; Potency, µM (highest dose often 114 µM), without a hit: at the highest dose activity change, negative = inhibition, actives largely listed as inhibitors; note: % is set by controls: 0 for no effect and ±100 for the full control effect; nearly all actives have a fitted effect of over 50% in size
PLK1 PBD inh = inhibitors of human PLK1 polo-box domain binding. Potency, µM, inactives show max response, negative = inhibition, actives largely listed as inhibitors. P53350. hit rate 2.8% among 360,000. Plk1 PBD binding of FITC phosphopeptide, fluorescence polarization; note: series mostly up to about 57 µM; % is set by controls: 0 for no effect and ±100 for the full control effect; nearly all actives have a fitted effect of over 65% in size
Target sequence (P53350 whole entry, looked up, the tested form may be a part): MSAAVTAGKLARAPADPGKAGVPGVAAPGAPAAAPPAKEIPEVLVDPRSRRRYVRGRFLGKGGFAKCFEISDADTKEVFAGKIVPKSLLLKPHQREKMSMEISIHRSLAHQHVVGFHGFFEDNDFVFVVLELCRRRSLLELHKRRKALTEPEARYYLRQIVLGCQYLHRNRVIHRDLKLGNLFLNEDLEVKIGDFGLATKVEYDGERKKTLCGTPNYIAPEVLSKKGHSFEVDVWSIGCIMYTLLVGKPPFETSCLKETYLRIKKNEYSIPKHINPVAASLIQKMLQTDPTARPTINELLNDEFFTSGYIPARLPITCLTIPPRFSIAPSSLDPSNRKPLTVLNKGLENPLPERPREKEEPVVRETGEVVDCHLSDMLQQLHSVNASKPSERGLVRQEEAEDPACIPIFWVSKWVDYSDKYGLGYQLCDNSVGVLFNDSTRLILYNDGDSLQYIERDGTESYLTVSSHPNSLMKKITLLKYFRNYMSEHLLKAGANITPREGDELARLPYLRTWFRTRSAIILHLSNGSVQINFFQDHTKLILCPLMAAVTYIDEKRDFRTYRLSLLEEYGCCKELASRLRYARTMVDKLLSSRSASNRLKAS
HP1b binding inh = blocks HP1-beta chromodomain binding to methylated histone tails. P83916. Potency, µM (top dose mostly 114 µM), for the others: at the top dose activity change, negative = inhibition, usual class: inhibitors. AlphaScreen HP1-beta / biotin-H3K9me3 peptide binding. hit rate 0.56% among 390,000; note: nearly all actives have a fitted effect of over 70% in size
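AlphaScreen: HP1-beta (50 nM) preformed 30 min with biotin-H3(1-18)K9me3 peptide (50 nM) in PBS pH 7.4, 0.01% Tween-20. Compound added for 30 min at RT, then streptavidin donor/nickel chelate acceptor beads (10 ug/mL) for 30 min.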
L3MBTL1 inh = L3MBTL1 (human) inhibition | Q9Y468 | AlphaScreen L3MBTL1–H3K9me1 peptide binding | Potency, µM (top dose mostly 57.1 µM), for the others: at the highest dose activity, negative = inhibition, actives largely listed as inhibitors | hit rate 0.66% among 230,000; note: % is set by controls: 0 for no effect and ±100 for the full control effect; nearly all actives have a fitted effect of over 60% in size
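AlphaScreen assay: L3MBTL1 (50 nM final) was preincubated 30 min at room temperature with biotinylated H3(1-15)K9me1 peptide (75 nM final), then 30 min with library compounds; streptavidin donor and nickel chelate acceptor beads (10 ug/mL final) added, 30 min dark.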
VDR inh = blocks the human vitamin D receptor; P11473; VDR-SRC2-3 peptide fluorescence polarization, 2 h; Potency, µM, inactives show max response, negative = inhibition, usual class: inhibitors; hit rate 0.93% among 400,000; note: % is set by controls: 0 for no effect and ±100 for the full control effect
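After 23 nl compound addition and a short centrifugation, plates sat for 2 hours at ambient temperature; polarization of fluorescence then indicated loss of VDR binding to peptide SRC2-3.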
BAZ2B inh = inhibitors of human BAZ2B bromodomain. Q9UIF8. AlphaScreen BAZ2B-H3K14Ac peptide displacement. Potency, µM (top dose mostly 114 µM), for the others: at the top dose activity change, negative = inhibition, usual class: inhibitors. hit rate 4.4% among 360,000. AID 504333; note: % is set by controls: 0 for no effect and ±100 for the full control effect; nearly all actives have a fitted effect of over 60% in size
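BAZ2B 50 nM plus b-H3(5-23)K14Ac 50 nM, PBS pH 7.4/0.01% Tween-20, 30 min RT; compound added (max 110 uM), 30 min RT; streptavidin donor/Ni-chelate acceptor beads 10 ug/mL final, 20 min dark; AlphaScreen read.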
* = called active by the depositor; ? = inconclusive; · = not tested or not shown; [ ] = another dose, or the depositor's remark. Calls come from the whole dose curve; as a rule, active = well fitted curve in the direction sought with a large enough effect; inconclusive = small, poorly fitted or top-dose-only effect, or another doubt; inactive = no such curve, though single readings can be large; an effect the other way counts as inactive or inconclusive. Potency is the fitted concentration of half-maximal effect.

SMILES	JMJD2A Tudor	PLK1 PBD inh	HP1b binding inh	L3MBTL1 inh	VDR inh	BAZ2B inh
CC(C)(C)c1ccc(CC(=O)N2CCC2(C)C(=O)NCc2ccc(Cl)cc2)cc1 (stereo not drawn)	·	-2%	·	·	·	·
O=[S+]([O-])(c1ccc2c(c1)OCCO2)N1CCN([S+](=O)([O-])c2c(O)cc(F)cc2F)CC1	-11%	·	·	·	·	·
COc1ccc(CN(C)CC(=O)NC(=O)NCc2ccccc2)c(OC)c1	-17%	-7%	26%	1%	-7%	-2%
CC1=C(C(=O)Nc2ccccc2C)C(c2ccc[nH]2)n2ncnc2N1 (stereo not drawn)	56µM*	·	-2%[57 µM]	·	3%	50µM*
CCOc1ccc(-n2c(C)cc(/C=C3/C(=N)N4C(=NC3=O)SN=C4S(C)(=O)=O)c2C)cc1	?	19µM*	10%	·	?	56µM*
CCCCC#Cc1nc(NC)c2ncn([C@@H]3O[C@H](CO)[C@@H](O)[C@H]3O)c2n1	·	·	·	·	-3%	·
CCc1nc(C)ccc1OCC(=O)N1CCc2c([nH]c3ccccc23)C1c1ccccn1 (stereo not drawn)	?	4%	10%	-5%	-14%	-13%
Cc1c2oc3c(C)ccc(C(=O)NC4C(=O)NC(C(C)C)C(=O)N5CCCC5C(=O)N(C)CC(=O)N(C)C(C(C)C)C(=O)OC4C)c3nc-2c(C(=O)NC2C(=O)NC(C(C)C)C(=O)N3CCCC3C(=O)N(C)CC(=O)N(C)C(C(C)C)C(=O)OC2C)c(N)c1=O (stereo not drawn)	·	·	·	·	-16%	·
O=C(COc1ccc(Br)cc1)Nc1nnc(-c2cccnc2)s1	-3%[11.4 µM]	30µM*	16%	-4%	?	2%
Cc1ccc(F)cc1-c1ccc(C(=O)N=C(N)N)o1	·	·	·	·	-1%	·
COc1ccccc1CNc1cc(-c2ccccc2Cl)ncn1	·	·	·	·	-15%	·
Cc1[nH]c2ccccc2c1/C=N/NC(=O)CCC(=O)NCc1ccccc1	11µM*	12µM*	-24%	-6%	-21%	-21%
CC(=O)N1CCCc2cc(S(=O)(=O)Nc3ccc(C)c(C)c3)ccc21	-18%	·	·	·	·	·
CNc1nc(OC)nc(N2CCOCC2)n1	2%	-6%	48%	22%[11.4 µM]	5%	4%
O=C(CCl)N1N=C(c2ccco2)CC1c1ccco1 (stereo not drawn)	45µM*	?	50µM*	·	?	45µM*
Cc1nc2ccccc2c(C)c1C(=O)c1ccccc1	-8%[11.4 µM]	24µM*	34%	4%	-17%	?
COc1ccc(C(=O)NC(=O)COC(=O)c2ccc3ncsc3c2)cc1	·	·	·	?	·	56µM*
COC(=O)C1=C(C)NC(=O)/C1=C\c1cc(C)n(-c2ccc(F)cc2)c1C	?	-9%	-20%	-7%	5%	?
CCN(CC)S(=O)(=O)c1ccc(NC(=O)c2cc(=O)[nH]c3ccccc23)cc1	-7%	3%	37%	5%	16%	·
O=C(CCCC(=O)N1CCCc2ccccc21)N1CCCc2ccccc21	-9%	-2%	27%	6%	-5%	10%
COc1ccc(OC)c(CCNC(=O)Cn2sc3nc(C)cc(C)c3c2=O)c1	·	·	·	·	·	50µM*
COc1ccc(CCNC(=O)/C=C/c2ccco2)cc1OC	-16%	-24%	-15%	-7%	-18%	-27%
CCOC(=O)c1nnn(-c2ccc([N+](=O)[O-])cc2[N+](=O)[O-])c1C	-18%	-12%	14%	-12%	-2%	-23%
O=c1[nH]c2ccc(NCc3ccccc3OCc3ccc(Cl)cc3)cc2[nH]1	28µM*	1%	?	?	13%	22µM*
O=C(c1cc(S(=O)(=O)NCc2ccco2)ccc1Br)N1CCOCC1	-8%	-1%	33%	-8%	1%	12%
SMILES	JMJD2A Tudor	PLK1 PBD inh	HP1b binding inh	L3MBTL1 inh	VDR inh	BAZ2B inh
CSc1ncc(F)c(N(CCO)CCO)n1	-10%	-1%	24%	-6%	-18%	5%
Cn1c(=O)n(Cc2ccccc2Cl)c2ccccc21	?	17µM*	?	16%	?	-7%
Cc1nc2c(C#N)c[nH]n2c(=O)c1Cc1ccccc1	-8%	-10%	16%	7%	12%	4%
O=[N+]([O-])c1cc2c(cc1/C=N/n1c(-c3ccccc3)n[nH]c1=S)OCO2	4µM*	?	?	-26%	-3%	?
C/C=C\C=C/C(=O)Nc1cccc(C2=NOC3(C2)C[C@@H](C(N)=O)N(C(=O)/C=C/C=C\C)C3)c1 (stereo partly drawn)	50µM*	?	?	·	?	79µM*
O=S(=O)(Nc1cc(Sc2ncn[nH]2)c(O)c2ccccc12)c1ccccc1	3.5µM*	2.1µM*	3.5µM*	·	?	28µM*
